Counter-ions that a name gives are not always drawn.
Assays:
U-2932 [1] = experiment: growth inhibition by drug alone (1 - RLU/untreated control) (fraction); higher = stronger inhibition; details: 177Lu-lilotomab satetraxetan 0 ug/ml
Procedure, shortened: (§1)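 Plates pre-printed with the Selleck Cambridge Cancer Compound library at 10/100 nM (RIVA) or 10/1,000 nM (U-2932) received 3,000 cells/well. These cells had been washed after 18 h untreated or with a radiolabelled anti-CD37 antibody conjugate (~600 MBq/mg; 0.5 µg/ml RIVA, 1 µg/ml U-2932). Growth inhibition was obtained from RealTime-Glo luminescence in relation to untreated no-drug wells. Each daily read from day 3, taken after 1 h at 37°C, was converted as 1 − RLU/mean of 48 such wells per plate.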

RIVA [2] = experiment: as above; details: 177Lu-lilotomab satetraxetan 0 ug/ml
Procedure, shortened: as §1

U-2932 [3] = experiment: growth inhibition by drug plus 177Lu-lilotomab satetraxetan (1 - RLU/untreated control) (fraction); higher = stronger inhibition; details: 177Lu-lilotomab satetraxetan 1 ug/ml
Procedure, shortened: as §1

RIVA [4] = experiment: as above; details: 177Lu-lilotomab satetraxetan 0.5 ug/ml
Procedure, shortened: as §1

SMILES	growth inhibition by drug alone (U-2932 [1]; 10 nM, time (day): 3)	growth inhibition by drug alone (U-2932 [1]; 10 nM, time (day): 4)	growth inhibition by drug alone (U-2932 [1]; 10 nM, time (day): 5)	growth inhibition by drug alone (U-2932 [1]; 10 nM, time (day): 6)	growth inhibition by drug alone (U-2932 [1]; 1000 nM, time (day): 3)	growth inhibition by drug alone (U-2932 [1]; 1000 nM, time (day): 4)	growth inhibition by drug alone (U-2932 [1]; 1000 nM, time (day): 5)	growth inhibition by drug alone (U-2932 [1]; 1000 nM, time (day): 6)	growth inhibition by drug alone (RIVA [2]; 10 nM, time (day): 3)	growth inhibition by drug alone (RIVA [2]; 10 nM, time (day): 4)	growth inhibition by drug alone (RIVA [2]; 10 nM, time (day): 5)	growth inhibition by drug alone (RIVA [2]; 10 nM, time (day): 6)	growth inhibition by drug alone (RIVA [2]; 100 nM, time (day): 3)	growth inhibition by drug alone (RIVA [2]; 100 nM, time (day): 4)	growth inhibition by drug alone (RIVA [2]; 100 nM, time (day): 5)	growth inhibition by drug alone (RIVA [2]; 100 nM, time (day): 6)	growth inhibition by drug plus 177Lu-lilotomab satetraxetan (U-2932 [3]; 10 nM, time (day): 3)	growth inhibition by drug plus 177Lu-lilotomab satetraxetan (U-2932 [3]; 10 nM, time (day): 4)	growth inhibition by drug plus 177Lu-lilotomab satetraxetan (U-2932 [3]; 10 nM, time (day): 5)	growth inhibition by drug plus 177Lu-lilotomab satetraxetan (U-2932 [3]; 10 nM, time (day): 6)	growth inhibition by drug plus 177Lu-lilotomab satetraxetan (U-2932 [3]; 1000 nM, time (day): 3)	growth inhibition by drug plus 177Lu-lilotomab satetraxetan (U-2932 [3]; 1000 nM, time (day): 4)	growth inhibition by drug plus 177Lu-lilotomab satetraxetan (U-2932 [3]; 1000 nM, time (day): 5)	growth inhibition by drug plus 177Lu-lilotomab satetraxetan (U-2932 [3]; 1000 nM, time (day): 6)	growth inhibition by drug plus 177Lu-lilotomab satetraxetan (RIVA [4]; 10 nM, time (day): 3)	growth inhibition by drug plus 177Lu-lilotomab satetraxetan (RIVA [4]; 10 nM, time (day): 4)	growth inhibition by drug plus 177Lu-lilotomab satetraxetan (RIVA [4]; 10 nM, time (day): 5)	growth inhibition by drug plus 177Lu-lilotomab satetraxetan (RIVA [4]; 10 nM, time (day): 6)	growth inhibition by drug plus 177Lu-lilotomab satetraxetan (RIVA [4]; 100 nM, time (day): 3)	growth inhibition by drug plus 177Lu-lilotomab satetraxetan (RIVA [4]; 100 nM, time (day): 4)	growth inhibition by drug plus 177Lu-lilotomab satetraxetan (RIVA [4]; 100 nM, time (day): 5)	growth inhibition by drug plus 177Lu-lilotomab satetraxetan (RIVA [4]; 100 nM, time (day): 6)
CC(C)CC(=O)Nc1n[nH]c2c1CN(C(=O)C1CCN(C)CC1)C2(C)C	0.109	0.0893	0.0354	-0.0355	0.595	0.787	0.911	0.958	0.109	0.0478	0.0236	-0.141	0.546	0.346	0.355	0.378	0.0658	0.101	0.0816	0.125	0.692	0.855	0.93	0.967	0.403	0.515	0.533	0.549	0.35	0.419	0.465	0.517
CCC1=C[C@@H]2CN(C1)Cc1c([nH]c3ccccc13)[C@@](C(=O)OC)(c1cc3c(cc1OC)N(C)[C@H]1[C@@](O)(C(=O)OC)[C@H](OC(C)=O)[C@]4(CC)C=CCN5CC[C@]31[C@@H]54)C2 [Vinorelbine (Navelbine)]	0.571	0.587	0.595	0.614	0.971	0.976	0.98	0.983	0.907	0.914	0.922	0.926	0.949	0.964	0.968	0.972	0.489	0.544	0.598	0.621	0.975	0.98	0.983	0.988	0.928	0.949	0.961	0.969	0.967	0.978	0.982	0.987
CC(=O)O[C@H]1C(=O)[C@@]2(C)[C@H]([C@H](OC(=O)c3ccccc3)[C@]3(O)C[C@H](OC(=O)[C@H](O)[C@@H](NC(=O)c4ccccc4)c4ccccc4)C(C)=C1C3(C)C)[C@]1(OC(C)=O)CO[C@@H]1C[C@@H]2O [Paclitaxel (Taxol)]	0.806	0.808	0.794	0.778	0.955	0.969	0.977	0.983	0.943	0.957	0.965	0.967	0.949	0.962	0.969	0.972	0.818	0.846	0.866	0.883	0.955	0.97	0.979	0.986	0.961	0.977	0.983	0.986	0.968	0.979	0.984	0.986
CCN[C@H]1C[C@H](C)S(=O)(=O)c2sc(S(N)(=O)=O)cc21 [Dorzolamide HCL]	-0.0781	-0.0488	-0.0257	0.0748	0.15	0.182	0.141	0.205	-0.103	-0.133	-0.166	-0.25	-0.0335	-0.0982	-0.134	-0.179	-0.0513	-0.0344	-0.00192	0.152	0.0973	0.164	0.191	0.279	0.311	0.443	0.471	0.489	0.267	0.375	0.389	0.37
CCOC(=O)[C@@H](C)Oc1cccc2c(=O)n(CC(=O)Nc3ccc4c(c3)OCCO4)ccc12	-0.0226	-0.00751	0.0431	0.176	-0.114	-0.0578	-0.0945	-0.15	-0.12	-0.131	-0.182	-0.361	0.0368	-0.0449	-0.0731	-0.142	-0.0102	0.0168	0.0306	0.145	-0.139	-0.0327	-0.0266	-0.0505	0.384	0.517	0.542	0.536	0.305	0.424	0.427	0.414
CC[C@]1(O)C[C@@H]2CN(CCc3c([nH]c4ccccc34)[C@@](C(=O)OC)(c3cc4c(cc3OC)N(C)[C@H]3[C@@](O)(C(=O)OC)[C@H](OC(C)=O)[C@]5(CC)C=CCN6CC[C@]43[C@@H]65)C2)C1 [Vinblastine]	0.125	0.0844	0.0429	0.00677	0.942	0.96	0.971	0.978	0.0866	0.101	0.0372	-0.193	0.546	0.442	0.393	0.337	0.0509	0.085	0.136	0.198	0.96	0.973	0.981	0.984	0.383	0.503	0.523	0.53	0.574	0.643	0.659	0.668
COC(=O)Nc1ccc(-c2nc(N3CCOCC3)c3cnn(C4CCN(C(=O)OC)CC4)c3n2)cc1	0.122	0.107	0.0346	-0.00417	0.454	0.381	0.375	0.388	0.0376	0.1	0.0593	-0.105	0.0485	0.0181	0.033	0.00434	0.113	0.147	0.233	0.252	0.395	0.315	0.348	0.433	0.624	0.663	0.677	0.664	0.468	0.537	0.55	0.563

Source: the supplement of paper PMC6897291
